Consider 40 compounds from PubChem BioAssay (Tox21).

Several values for one entry are separate records, joined by “and”; a condition that tells them apart may be missing. Equal entries are not always repeated. Records with an inconclusive call do not appear. Entries that show only a call come without a potency. More than one record can exist for a structure, and the calls need not agree. Activity calls are given as the source filed them. Calls follow the shape of the full dose curve.
Potency is read from the fitted curve at half-maximal effect.

A short description of this assay: p53 small molecule agonists, cell-based qHTS assay with rat liver microsomes: qHTS cell viability counter screen (AID 1963580). Also: nearly all actives have a fitted effect of over 45% in size. The conditions noted are these: p53RE-bla HCT-116 + rat microsomes, ATP viability, 16 h; series mostly up to 66 µM; activity change, negative = cytotoxicity: at the top concentration. From the text:
National Center for Advancing Translational Sciences [NCATS]
Division of Preclinical Innovation [DPI]
U.S. Environmental Protection Agency [EPA]
National Institutes of Environmental Health Sciences [NIEHS]
National Toxicology Program [NTP]
U.S. Food and Drug Administration [FDA]
p53, a tumor suppressor protein, is activated following cellular insult, including DNA damage and other cellular stresses. The activation of p53 regulates cell fate by inducing DNA repair, cell cycle arrest, apoptosis, or cellular senescence. The activation of p53, therefore, is a good indicator of DNA damage and other cellular stresses. The CellSensor p53RE-bla HCT-116 cell line contains a stably integrated beta-lactamase reporter gene under control of the p53 response elements. The activation of the reporter gene under culture conditions can be detected by fluorescence intensity. This cell line was used to screen the Tox21 10K compound library in the condition of presence of rat liver microsomes and to identify agonists that activate the p53 signaling pathway after in vitro metabolic activation (Ooka et al., Archive of Toxicology 96:1975-1987, 2022). The cytotoxicity of the Tox21 compound library against the p53 RE-bla HCT-116 cell line was tested in parallel by measuring the intra cellular ATP content in the same wells.
Tox21 Assay Protocol Summary:
The p53RE-bla cells were dispensed at 4,000cells/3ul/well in 1536-well black-clear bottom plates. After the assay plates were incubated at 37 C, 5% CO2 incubator for 5 hours, 23 nL of compounds dissolved in DMSO, positive controls or DMSO only was transferred to the assay plate. Following compound addition, 3 uL of rat liver microsomes (Molecular Toxicology, Boone, NC) at final concentration of 0.5 mg/mL and 1uL of B-Nicotinamide adenine dinucleotide 2'-phosphate (NADPH) at final concentration of 0.5 mg/mL were transferred to the assay plate. The plates were incubated at 37 C for 16 hours. 1 uL of LiveBLAzer detection mixture was added to each well and the plates were incubated at room temperature in the dark for 2 h. Fluorescence intensity at 460 and 530 nm emission and 405 nm excitation were measured by an Envision plate reader. For cell viability readout that measures cytotoxicity, 4 ul/well of CellTiter-Glo reagent was added into the assay plates using a Flying Reagent Dispenser. After 30 min incubation at room temperature, the luminescence intensity in the plates was measured using a ViewLux plate reader.
Regarding `NCCN`, the Potency result was “inactive”.
`CC1=C(/C=C/C(C)=C/C=C/C(C)=C/C(=O)O)C(C)(C)CCC1`: the Potency entry was “inactive”.
Turning to `CCCCCCCCCCCCCCCCCC(=O)OCC(O)CO` (stereo not given), the Potency entry was “inactive”.
On the same count and under the same terms, to `O=C(O)CN(CC(=O)O)CC(=O)O` belongs “inactive”; to `CCCCCCCCCCCCCC(=O)OC(C)C`, “inactive”; to `CC(C)=CCl`, “inactive”.
In the case of `NC(=NCCCCCCN=C(N)/N=C(\N)Nc1ccc(Cl)cc1)/N=C(\N)Nc1ccc(Cl)cc1`, the Potency was 32.1 µM (active) and 41.5 µM (active) and inactive.
For `Cc1ccc(C)c(S(=O)(=O)O)c1`, the Potency result was “inactive”.
Still for that read-out and setting: to `Nc1c2c(nc3ccccc13)CCCC2` belongs “inactive”; to `N[C@@H](Cc1cc(I)c(Oc2ccc(O)c(I)c2)c(I)c1)C(=O)O`, “inactive”; to `COCN(COC)c1nc(N(COC)COC)nc(N(COC)COC)n1`, “inactive”.
The same measure, in the same setting: to `O=C1CCCCCCCCCCCN1` belongs “inactive”; to `Cc1ccc(C)c(OCCCC(C)(C)C(=O)O)c1`, “inactive”.
On the same count and under the same terms, the result for `C=Cc1cccc(C)c1` reads “inactive”.
Turning to `OCC(O)CS` (stereo not given), the Potency result is “inactive”.
The same measure, in the same setting: the result for `CC(=O)OC(C)C` reads “inactive”.
For `c1ccc2ccccc2c1`, the Potency entry was “inactive”.
In the case of `Cc1ncc([N+](=O)[O-])n1C`, the Potency entry is “inactive”.
For the compound `CCCCCCC=O`, the Potency entry is “inactive”.
Consider `O=C(Cl)c1c(Cl)c(Cl)c(C(=O)Cl)c(Cl)c1Cl`, for which the Potency entry is “inactive”.
Take `COC(=O)c1ccc(C)cc1`: the “activity change, negative = cytotoxicity” value is 0.0741% (inactive).
As for `C/C=C/C=C/C(=O)O`, the Potency result is “inactive”.
For the compound `CC#C[C@]1(O)CC[C@H]2[C@@H]3CCC4=CC(=O)CCC4=C3[C@@H](c3ccc(N(C)C)cc3)C[C@@]21C`, the Potency result was “inactive”.
Same read-out and setting: to `CCc1cc(C(N)=S)ccn1` belongs “inactive”.
Same read-out and setting: the result for `C[Si](C)(C)N[Si](C)(C)C` reads “inactive”; that for `CCCCCCCCC(=O)O`, “inactive”; that for `CC(=O)C(=O)O`, “inactive”.
On to `CCCCC(CC)COC(=O)c1ccc(C(=O)OCC(CC)CCCC)cc1` (stereo not given), for which the Potency result is “inactive”.
Still for that read-out and setting: to `Cc1cc(C)c(C)cc1C` belongs “inactive”.
On to `CCC(=O)/C=C/C1C(C)=CCCC1(C)C` (stereo not given), for which the Potency result is “inactive”.
The same measure, in the same setting: the result for `COCCOCCOCCO` reads “inactive”.
In the case of `O=C(O)C1=NN(c2ccc(S(=O)(=O)O)cc2)C(=O)C1`, the Potency result is “inactive”.
In the case of `O=[Se](O)O`, the Potency entry is “inactive”.
In the case of `Cc1ccc(S(=O)(=O)N=C=O)cc1`, the Potency result is “inactive”.
On to `CC(C)=CCC/C(C)=C\CO`, for which the Potency entry is “inactive”.
On the same count and under the same terms, to `CC(=O)OCc1ccc2c(c1)OCO2` belongs “inactive”; to `O=C(O)c1cc(C(=O)O)cc(S(=O)(=O)O)c1`, “inactive”.
On the same count and under the same terms, to `CC(=O)c1nccs1` belongs “inactive”; to `CC(C)C(=O)Nc1ccc([N+](=O)[O-])c(C(F)(F)F)c1`, “inactive”.
On the same count and under the same terms, the result for `COCC(C)O` (stereo not given) reads “inactive”.
